ELG1 repair inh: inhibitors of ELG1-dependent DNA repair in HEK293T cells. HEK293T ELG1-luciferase reporter, luminescence, 16 h; DNA damage induced by 5-fluorouridine. AID 504467. Potency, µM (series often up to 46.1 µM), for inactives: at the highest dose activity change, negative = inhibition, most hits filed as inhibitors. 330,000 tested, 2.3% active; note: potency is the fitted concentration of half-maximal effect; nearly all actives have a fitted effect of over 55% in size
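In this reporter screen, reduction of luminescence relative to DMSO vehicle indicated activity. Compounds and 5-fluorouridine were added together to 2,000 cells per well, incubated for 16 hr at 37 °C, then developed with ONE-Glo.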
TDP1 cell noCPT: qHTS for Inhibitors of human tyrosyl-DNA phosphodiesterase 1 (TDP1): qHTS in cells in absence of CPT | DT40 Tdp1-/- hTDP1 cells, no CPT, ATP luminescence, 48 h | Potency, µM (titrated, usually from 46.2 µM), without a hit: at the top dose activity change, negative = growth inhibition, actives largely listed as inhibitors | 420,000 tested, 15% active | AID 686978, 2013; note: potency is the fitted concentration of half-maximal effect; nearly all actives have a fitted effect of over 55% in size
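Compound effects on proliferation are scored in DT40 Tdp1-/-;hTDP1 cells in the absence of CPT. ATP levels (CellTiter-Glo luminescence) are recorded after a ≥48 hr, 37 °C incubation.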
HT1080-NT tox: kills 2HG-producing HT-1080-NT fibrosarcoma cells; HT-1080-NT fibrosarcoma viability, CellTiter-Glo ATP luminescence, 48 h; Potency, µM (highest dose often 46.1 µM), inactives show at the highest dose activity, negative = less viability, actives largely listed as cytotoxic; 360,000 tested, 1.6% active; AID 686970;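 note: NT is the 2HG producing partner of a matched IDH1 knockdown line; potency is the fitted concentration of half-maximal effect; 0% = DMSO-treated cells and -100% = media-only wells without cells; nearly all actives have a fitted effect of over 55% in size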
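Viability of the 2HG-overproducing fibrosarcoma line after 48 hours of compound exposure at 37 degrees C was determined by luminescence with CellTiter-Glo, and concentration-effect curves were then fitted and categorized.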
HT1080 IDH1KD tx: HT-1080 IDH1 knockdown cell toxicity (counter line); HT-1080 IDH1 knockdown viability, ATP luminescence, 48 h; 360,000 tested, 2% active; AID 686971; Potency, µM (highest dose often 46.1 µM), for inactives: at the highest dose activity, negative = toxicity, most hits filed as cytotoxic;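 note: potency is the fitted concentration of half-maximal effect; 0% = DMSO wells and -100% = cell-free medium wells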
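HT-1080-IDH1KD cells (IDH1 knocked down), 750/well in RPMI with 5% FBS, treated with compound 48 h at 37 degrees C. Viability by CellTiter-Glo luminescence, normalised to DMSO and no-cell wells; concentration-response curves classed.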
TDP1 cell CPT: DT40-hTDP1 cell growth loss with CPT; chicken DT40 Tdp1-/-;hTDP1 cells + 20 nM CPT, ATP luminescence, 48 h; Potency, µM (titrated, usually from 46.2 µM), inactives show at the top dose activity change, negative = growth inhibition, usual class: inhibitors; 420,000 tested, 12% active; AID 686979; note: potency is the fitted concentration of half-maximal effect; nearly all actives have a fitted effect of over 55% in size
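Cell growth measured by CellTiter-Glo luminescence after a minimum 48 h, 37 C compound exposure with 20 nM CPT in Tdp1-knockout DT40 cells stably expressing hTDP1, seeded 400/well; qHTS titration format.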
IL1B secr inh: blocks inflammasome-driven IL-1 beta release; THP-1 LPS/ATP IL-1B secretion, AlphaLISA, 16 h; active compounds read low; 360,000 tested, 4.7% active; activity change, % at 57.5 µM; in the data active = activity change below about -50%; inconclusive = mostly about -30% to -49%
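THP-1 cells pretreated 1 hr with compounds (up to 57.5 uM final), then stimulated with LPS (250 ng/mL final) plus ATP (1.25 mM final); secreted IL-1B measured by AlphaLISA after 16 hr, decreased signal indicating inhibition.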
* marks the source's active call; other numbers are inactive results; ? = inconclusive; . = no result shown; [ ] = another dose, or the depositor's remark. Only some compounds are listed: those with a hit (about 19% of all), similar ones and a draw of the others. Unless noted, calls come from the whole dose curve; as a rule, active = well fitted curve in the direction sought with a large enough effect; inconclusive = small, poorly fitted or top-dose-only effect, or another doubt; inactive = no such curve, though single readings can be large; an effect the other way counts as inactive or inconclusive. Unless noted, % is set by controls: 0 for no effect and ±100 for the full control effect.

SMILES | ELG1 repair inh | TDP1 cell noCPT | HT1080-NT tox | HT1080 IDH1KD tx | TDP1 cell CPT | IL1B secr inh
Cc1ccccc1NC(=O)C(C)Sc1nnc(-c2ccncc2)n1CC1CCCO1 (centres undefined) | 7.8% | -12.6% | 1.3% | -4.4% | -5.0% | 3.5
Cc1ccc(S(=O)(=O)Nc2ccc3nc(-c4cccn4C)[nH]c3c2)cc1 | 11.2% | ? | 6.8% | 0.6% | ? | -50.0*
Cc1noc(C)c1C(=O)NC1=NCCS1 | ? | 10.4% | -1.5% | -3.7% | 1.7% | 4.6
Cc1ccc(-c2cc3nc(NCCOc4ccccc4Cl)n(C)c(=O)c3s2)cc1 | . | -21.4% | 3.8% | 9.4% | ? | 12.5
CCOc1ccccc1NC(=O)Cn1c(=O)oc2cc(Cl)ccc21 | -14.2% | 4.61µM* | -1.5% | 1.3% | -18.0% | -9.9
C[C@H](CO)N1C[C@H](C)[C@@H](CN(C)C(=O)Nc2ccc(F)cc2)Oc2ncc(-c3ccc(F)cc3)cc2C1=O | . | ? | 9.5% | 7.2% | ? | -13.8
CC1(C)CC(=O)C=C(c2ccccc2-c2ccc(S(C)(=O)=O)cc2)C1=O | . | ? | 12.5% | 9.0% | -7.6% | 13.5
CC1Cc2cc(S(=O)(=O)N3CCN(c4ccc(Cl)cc4)CC3)ccc2N1C(=O)C1CC1 (centres undefined) | ? | 13µM* | -16.4% | -2.9% | 16.4µM* | -17.0
Cc1onc(-c2ccccc2Cl)c1C(=O)NCc1ccco1 | -7.1% | -11.4% | -24.5% | -38.6% | ? | -77.1*
FC(F)Oc1ccc(NC(=S)NCc2ccccc2)cc1 | 9.4% | ? | -9.1% | -13.3% | -26.5% | -3.9
Cc1ccc(OCC(=O)N/N=C/C=C/c2ccco2)cc1 | 2.5% | 7.31µM* | -2.6% | -3.1% | 8.2µM* | -2.0
OC(COCc1ccccc1)CN1CCc2ccccc2C1 (centres undefined) | ? | ? | 1.9% | 3.6% | -9.1% | 3.4
O=C(COc1ccc(S(=O)(=O)N2CCOCC2)cc1)NC1CCCCC1 | 4.5% | -24.3% | 16.5% | 3.0% | -3.6% | 22.7
CCOc1ccccc1C(=O)Oc1c(S(=O)(=O)c2ccc(C)cc2)c(C)nn1-c1ccccc1 | . | 20.6µM* | . | . | 10.3µM* | .
COc1ccc(NC(=O)c2cccc(N3C(=O)C4CCC(C)CC4C3=O)c2)c(OC)c1 (centres undefined) | 3.4% | ? | 0.3% | 7.7% | -7.8% | 13.7
Cc1ccc(NC(=O)CSc2ccc(-c3ccccn3)nn2)cc1 | ? | ? | ? | ? | ? | 122.2
O=C(CN(C1CCCCC1)S(=O)(=O)c1ccccc1)N1CCCC1 | 3.9% | -7.4% | 8.3% | 10.6% | -29.5% | 3.0
CC1=NN(c2ccccc2)C(=O)C1N=Nc1ccccc1 (centres undefined) | ? | -20.9% | 21.9% | 3.5% | 6.8% | -7.2
CCOc1ccc(N(C)S(=O)(=O)c2ccc3[nH]cc(C(=O)NCC4CCCO4)c(=O)c3c2)cc1 (centres undefined) | 23.1µM* | ? | 6.9% | 3.5% | ? | -2.3
COc1cc(C)ccc1OC(C)C(=O)Nc1ccc(N2CCCCC2)cc1 (centres undefined) | -18.6% | 13µM* | 4.2% | 12.0% | ? | -15.7
CCc1nc2cccnc2n1-c1ccc(CC(=O)NCCOC)cc1 | 8.0% | -6.1% | 5.6% | 3.9% | -2.6% | 2.7
CCCCCC(=O)NC(Nc1ccc(S(N)(=O)=O)cc1)C(Cl)(Cl)Cl (centres undefined) | -11.9% | ? | 8.6% | -1.9% | 16.4µM* | -2.1
Cc1cccc(C)c1NC(=O)C(c1ccc([N+](=O)[O-])cc1)N(C)C(=O)c1ccccn1 (centres undefined) | 18.4% | 3.26µM* | -2.7% | -0.2% | 6.51µM* | -8.3
O=C(NC1CCCCC1)c1cc(C2CC2)nn1-c1ccccc1 | -9.5% | 16.4µM* | 4.1%[9.24 µM] | 8.1% | 16.4µM* | -20.8
COCCN(C(=O)CCSc1ccc(F)cc1)c1c(N)n(Cc2ccccc2)c(=O)[nH]c1=O | 2.8% | -26.7% | -5.0% | 1.6% | -0.9% | 10.9

Compound activity (PubChem BioAssay)
